# Test results taken from PubChem BioAssay AID651871 (Sanford-Burnham Center for Chemical Genomics, 2012).
# Values joined by “and” are separate entries in the source; they are usually repeats but may differ in a detail not shown here. Equal entries are not always repeated.
# Tested on: H9c2
# Assay: cardiomyocyte survival under oxidative or metabolic stress – cell-based, panel, H9c2 and HL-1, ATP luminescence, set 2, SAR follow-up (AID 651871);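 also: cells exposed to stressor for 2 h before ATP readout; reference of the scale not given here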
# Details: H9c2/HL-1 cardiomyocytes, 2-deoxyglucose stress, with 2-deoxyglucose; run 13, at 79 µM (top of the series)
row,Structure (SMILES),activity (protection/inhibition)
1,COc1ccc2c(c1OC)C(=O)N1c3ccccc3C(=O)N(Cc3cccc(Cl)c3Cl)C21 (stereo not drawn),81.4% and 89.7% and -5.69%
2,COc1ccc2nc(-c3cc(OC)c(OC)c(OC)c3)cc(C(=O)NCC(=O)Nc3ccc(C(C)=O)cc3)c2c1,86.7%
3,CCOC(=O)c1cccc(NC(=O)CNC(=O)c2cc(-c3cc(OC)c(OC)c(OC)c3)nc3ccccc23)c1,92.9%
